The values below come from PubChem BioAssay AID624115 (Johns Hopkins Ion Channel Center, 2012).

Screen size: about 4,000 compounds; about 350 (8.8%) were called active.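 The calls were made as follows: active = calcium fluorescence ratio at least three times the spread of buffer wells, meaning a non-specific response in parental cells; inactive = the rest.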 A selection follows.

The experiment is described as follows: calcium response in parental HEK293 cells, primary screen, counter-screen for MrgX1 agonist project, cell-based, Fluo-4 calcium flux, duplicate, agonist mode (AID 624115). The following applies: parental HEK293, Fluo-4 calcium fluorescence (FDSS), at 10 µM; active compounds read high. In general terms: The purpose of a counterscreen is to sort out artefacts and off-target activity.
Turning to `O=C(CSc1nncn1-c1cccnc1)N1CCOCC1`, the fluorescence ratio F(max-min)/F0 result is “inactive”.
The result for `Cc1cccn2c(=O)c(/C=C3\SC(=S)N(CC(C)C)C3=O)c(NCCCOC(C)C)nc12` reads “inactive”.
Take `COc1ccc(C2SCCN2S(=O)(=O)c2ccccc2)cc1OC` (stereo not given): the fluorescence ratio F(max-min)/F0 result was “inactive”.
On to `CCOC(=O)c1c(C)[nH]c(=S)c(C#N)c1-c1ccccc1`, for which the fluorescence ratio F(max-min)/F0 entry was “inactive”.
With `CCOc1ccc2nc(/N=C/c3nc(-c4ccccc4)oc3O)sc2c1`, the fluorescence ratio F(max-min)/F0 is 114 (active).
With `O=C1CCCN1CCCNC(=S)Nc1ccc(F)c(Cl)c1`, the fluorescence ratio F(max-min)/F0 entry was “inactive”.
As to `CC1CCCCN1S(=O)(=O)c1ccc(C(=O)Nc2nnc(-c3cccs3)o2)cc1` (stereo not given), the fluorescence ratio F(max-min)/F0 entry is “inactive”.
For the compound `N#CC1=C(N)Oc2c(sc3ccccc23)C1c1ccco1` (stereo not given), the fluorescence ratio F(max-min)/F0 entry is “inactive”.
For the compound `Cc1cc(Nc2cc(N3CCN(C)CC3)nc(Sc3ccc(NC(=O)C4CC4)cc3)n2)n[nH]1`, the fluorescence ratio F(max-min)/F0 entry is “inactive”.
The result for `CCCCC(=O)Nc1ccc2c(c1)C(=O)NC2=O` reads “inactive”; that for `Cc1nn(C(=O)c2ccoc2C)c(N)c1-c1ccccc1`, “inactive”; that for `O=C(Nc1ccccc1)c1nnsc1S(=O)(=O)c1ccc(Cl)cc1`, “inactive”.
As for `O=S(=O)(c1ccc2ccccc2c1)N1CCN(S(=O)(=O)N2CCOCC2)CC1`, the fluorescence ratio F(max-min)/F0 result was “inactive”.
For `Cc1onc(-c2ccccc2)c1C(=O)NNC(=S)NC(=O)c1ccc(F)cc1`, the fluorescence ratio F(max-min)/F0 is 123 (active).
As for `Cc1ccc(CS(=O)(=O)c2ncc(Cl)c(C(=O)Nc3nnc(C)s3)n2)cc1`, the fluorescence ratio F(max-min)/F0 entry was “inactive”.
Turning to `CCCCCCCCCCOC(=O)Cn1c(COc2ccc(C)cc2)[n+](C)c2ccccc21`, the fluorescence ratio F(max-min)/F0 entry was “inactive”.
In the case of `Cc1nonc1C1CCCN1Cc1nc(-c2ccc(F)cc2F)oc1C` (stereo not given), the fluorescence ratio F(max-min)/F0 result is “inactive”.
Under `CC(C)CC(=O)NC(=S)NNC(=O)c1cccc([N+](=O)[O-])c1` stands 53 (active); under `CN1C(CC(=O)Nc2ccc(Br)cc2)c2ccccc2CC1(C)C` (stereo not given), “inactive”.
On to `CCN(CC)c1ccc2oc(=O)c(C)nc2c1`, for which the fluorescence ratio F(max-min)/F0 result is “inactive”.
The result for `O=C(Nc1cccc(Cl)c1)c1cncn1-c1ccc(F)cc1` reads “inactive”.
Under `CCOC(=O)C1=C(O)/C(=C/c2cc(C)n(-c3ccccc3)c2C)N=C1C` stands “inactive”; under `CCc1cc(=O)oc2cc(C)cc(OCC(=O)N3CCC[C@@H]3C(=O)O)c12`, “inactive”.
Turning to `O=C(COC(=O)c1ccc(NS(=O)(=O)c2cccs2)cc1O)Nc1ccc(F)cc1`, the fluorescence ratio F(max-min)/F0 entry was “inactive”.
On to `O=C(CN1CCN(c2ccc(Cl)cc2)CC1)N1CCCC1`, for which the fluorescence ratio F(max-min)/F0 entry is “inactive”.
Regarding `CCN(C(=O)CSc1nnc2ccccn12)C1CCS(=O)(=O)C1` (stereo not given), the fluorescence ratio F(max-min)/F0 entry was “inactive”.
Turning to `Cc1cccc(-n2c(Cc3cc(=O)[nH]c(=O)[nH]3)nnc2SC(C)C)c1`, the fluorescence ratio F(max-min)/F0 result was “inactive”.
Consider `COc1ccc(OC)c(C(=O)c2ccc(Cl)cc2)c1`, for which the fluorescence ratio F(max-min)/F0 result is “inactive”.
Under `CC(C)NC(=S)Nc1cccc2cnccc12` stands “inactive”.
Consider `FC(F)Oc1ccc(NC(=S)NCc2ccco2)cc1Cl`, for which the fluorescence ratio F(max-min)/F0 entry is “inactive”.
Under `O=C(Nc1ccccc1N1CCOCC1)c1csc2c1CCCC2` stands “inactive”; under `O=C(COC(=O)C1CCN(S(=O)(=O)c2ccc3c(c2)OCCO3)CC1)Nc1ccccc1OC(F)F`, “inactive”.
Take `O=C(Nc1nc2c(F)cc(F)cc2s1)C1COc2ccccc2O1` (stereo not given): the fluorescence ratio F(max-min)/F0 result was “inactive”.
In the case of `COC(=O)Cn1c(O)c(N=NC(=O)OC)c2ccccc21`, the fluorescence ratio F(max-min)/F0 result is “inactive”.
The result for `COCCNC(=O)Nc1ccc2nc(-c3ccco3)c(-c3ccco3)nc2c1` reads 49.8 (active); that for `CCOC(=O)c1cn(Cc2cccc(C)c2)nn1`, “inactive”; that for `CCCc1cc(=S)n2c([nH]c3ccccc32)c1C#N`, 71.7 (active).
`O=C(Nc1ccccc1N1CCCCC1)c1ccc2nccnc2c1`: the fluorescence ratio F(max-min)/F0 result is “inactive”.
`CCc1cc2c(SCC(=O)Nc3ncc(Cl)c(C)c3Cl)ncnc2s1`: the fluorescence ratio F(max-min)/F0 entry was “inactive”.
Take `CCCCOC(=O)CNc1nnc(SCC(=O)OCC)[nH]c1=O`: the fluorescence ratio F(max-min)/F0 result is “inactive”.
The result for `C=CCNC(=O)c1csc(-c2ccccc2)n1` reads “inactive”; that for `CC(=O)N1c2ccc(S(=O)(=O)N3CCCC(C(=O)Nc4cccc(Cl)c4)C3)cc2CC1C` (stereo not given), “inactive”; that for `CC(C)(C)Nc1c(-c2cccs2)nc2ccccn12`, “inactive”.
As to `O=C(Oc1ccc(C(=S)N2CCOCC2)cc1)c1ccc(F)cc1`, the fluorescence ratio F(max-min)/F0 result is “inactive”.
As to `COc1ccc(Nc2nc(-c3cccnc3)nc3ccccc23)cn1`, the fluorescence ratio F(max-min)/F0 result was “inactive”.
`Cc1ccc(OC(=O)c2cc3ccccc3o2)cc1`: the fluorescence ratio F(max-min)/F0 entry was “inactive”.
Take `Cc1ccc2c(C)c(C(=O)N(C)CCC3CCCCO3)oc2c1C` (stereo not given): the fluorescence ratio F(max-min)/F0 result was “inactive”.
`Cc1nc(N2CCN(c3ccccn3)CC2)c2c(C)c(C(=O)Nc3ccc(F)c(Cl)c3)sc2n1`: the fluorescence ratio F(max-min)/F0 result was “inactive”.
Take `CCN(CC)c1ccc(C2C3CCCCC3(O)CCN2CC(=O)Nc2ccccc2)cc1` (stereo not given): the fluorescence ratio F(max-min)/F0 entry is “inactive”.
The result for `CCOC(=O)c1c(NC(=O)CSc2cn(CC)c3ccccc23)sc2c1CCC2` reads “inactive”; that for `COc1cc(C2/C(=C(\O)c3ccc4c(c3)CC(C)O4)C(=O)C(=O)N2Cc2ccco2)ccc1O` (stereo not given), “inactive”.
The result for `O=C(Nc1ccc(Cl)cc1)Nc1ccc(Oc2cccnc2)nc1` reads “inactive”.
As to `COc1ccc(C(=O)Nc2c(N)nc(SCC(=O)N3CCC(C)CC3)[nH]c2=O)cc1OC`, the fluorescence ratio F(max-min)/F0 result is “inactive”.
For the compound `Cc1nc2ccccc2cc1OCc1ccc(F)cc1`, the fluorescence ratio F(max-min)/F0 is 45.3 (active).
For the compound `CC(C)OCCCNc1ncnc2c1[nH]c1ccc(F)cc12`, the fluorescence ratio F(max-min)/F0 result is “inactive”.
Take `COc1ccc([N+](=O)[O-])cc1NC(=O)COC(=O)/C=C/c1ccco1`: the fluorescence ratio F(max-min)/F0 entry was “inactive”.
`O=C(Cc1ccccn1)c1ccc(O)cc1O`: the fluorescence ratio F(max-min)/F0 result is “inactive”.
Turning to `CCc1ccc2nc3sc(C(=O)Nc4nnc(CC)s4)c(N)c3cc2c1`, the fluorescence ratio F(max-min)/F0 is 47 (active).
Take `Cc1ccc2c(c1)c1ncnc(N3CCc4ccccc4C3)c1n2C`: the fluorescence ratio F(max-min)/F0 entry is “inactive”.
Turning to `O=C(Cc1nc2ccccc2[nH]c1=O)c1ccc(Cl)cc1`, the fluorescence ratio F(max-min)/F0 entry was “inactive”.
With `Cc1c(C(=O)N2CCCc3ccccc32)sc2nc(-c3ccccc3)cn12`, the fluorescence ratio F(max-min)/F0 result was “inactive”.
Take `Cc1cc2oc3ccc(NCCC4CCCN4C)cc3c(=O)c2cc1C` (stereo not given): the fluorescence ratio F(max-min)/F0 is 95.1 (active).
On to `CC(C)CC(=O)N/C(N)=N/c1nc2ccccc2s1`, for which the fluorescence ratio F(max-min)/F0 result was “inactive”.
`COc1cc(C(F)(F)F)nc2c(Br)c(C(C)(C)C)nn12`: the fluorescence ratio F(max-min)/F0 result is “inactive”.
Under `COC(=O)c1ccc(C2C3=C(Nc4nnnn42)c2ccccc2OC3)cc1` (stereo not given) stands “inactive”.
For the compound `CCOC(=O)Nc1ccc2c(c1)N(C(=O)CCN1CCN(CCO)CC1)c1ccccc1CC2`, the fluorescence ratio F(max-min)/F0 entry is “inactive”.
Turning to `O=C(CSc1ncccn1)NC(=O)NCc1ccccc1`, the fluorescence ratio F(max-min)/F0 result was “inactive”.
The result for `CN1/C(=C\C=C2\N=C(c3ccc(F)cc3)OC2=O)C(C)(C)c2ccccc21` reads “inactive”; that for `S=C(NCc1ccc(Cl)cc1)NC12CC3CC(CC(C3)C1)C2`, “inactive”.
For the compound `CC(=O)Nc1ccc(OC(=O)COc2ccc(Br)cc2)cc1`, the fluorescence ratio F(max-min)/F0 entry is “inactive”.
For the compound `CC1(C)CC2CC(C)(CN2c2ncnc3ccc(Br)cc23)C1` (stereo not given), the fluorescence ratio F(max-min)/F0 entry is “inactive”.
As for `Cc1occc1C(=O)Nc1nnc(-c2ccncc2)s1`, the fluorescence ratio F(max-min)/F0 result is “inactive”.
Under `Brc1ccccc1C1Nc2cccc3cccc(c23)N1` stands “inactive”.
The result for `O=C(Nc1nnc(-c2ccccc2)o1)c1cc(-c2cccs2)nc2ccccc12` reads “inactive”; that for `CCC1CCCCN1CCNC(=O)c1[nH]c(C)c(C(C)=O)c1C` (stereo not given), “inactive”.
The result for `COCCNC(=O)C1CCN(S(=O)(=O)c2ccc3c(c2)OCCO3)CC1` reads “inactive”; that for `COc1cccc(-c2cnc(OC(C)(C)C)nc2OC(C)(C)C)c1`, “inactive”; that for `CC(=O)OC(C)C[N+](C)(C)C` (stereo not given), 98.8 (active).
For the compound `O=C(O)CSC(NC(=O)c1cccnc1)(C(F)(F)F)C(F)(F)F`, the fluorescence ratio F(max-min)/F0 result was “inactive”.
For the compound `COc1ccc(Cc2nc(-c3ccccn3)no2)cc1OC`, the fluorescence ratio F(max-min)/F0 result was “inactive”.
With `CCN(c1cccc(C)c1)S(=O)(=O)c1ccc(-c2coc(C)n2)cc1`, the fluorescence ratio F(max-min)/F0 result was “inactive”.
As to `Cc1c(C)c2c(OCC(=O)N[C@@H](C(=O)O)c3ccccc3)cc3c(c2oc1=O)CCC(C)(C)O3`, the fluorescence ratio F(max-min)/F0 result is “inactive”.
On to `Cc1nccn1CCC1CCCCN1C(=O)CCc1nnc(-c2ccsc2)o1` (stereo not given), for which the fluorescence ratio F(max-min)/F0 entry is “inactive”.
Regarding `Fc1ccc2[nH]c3c(N4CCSCC4)ncnc3c2c1`, the fluorescence ratio F(max-min)/F0 was 51.9 (active).
Turning to `O=C(c1ccc(O)cc1)c1ccc(C(=O)O)c(C(=O)O)c1`, the fluorescence ratio F(max-min)/F0 entry is “inactive”.
The result for `Cc1ccc(Nc2nc(-c3ccc(O)cc3O)cs2)nc1` reads “inactive”.
For the compound `O=C(CCN1CCc2ccccc2C(O)(c2ccccc2)C1)c1ccc2c(c1)OCCO2` (stereo not given), the fluorescence ratio F(max-min)/F0 entry is “inactive”.
As for `CC(=O)N(C1=C(Cl)C(=O)c2ccccc2C1=O)c1ccc(C(=O)O)cc1`, the fluorescence ratio F(max-min)/F0 result is “inactive”.
Under `COc1ccc(S(=O)(=O)N2CCN(C(=O)NC3CCCCC3)CC2)cc1` stands “inactive”.
On to `COc1ccccc1N(CC(=O)N1CCCCC1)S(=O)(=O)c1ccccc1`, for which the fluorescence ratio F(max-min)/F0 was 78.4 (active).
Turning to `Cc1cc(Br)ccc1NC(=O)c1cnc(N2CCN(c3ccccn3)CC2)c2ccccc12`, the fluorescence ratio F(max-min)/F0 result was “inactive”.
Under `CCS(=O)(=O)c1ccc2c(c1)N(S(=O)(=O)c1ccccc1)CC(C(=O)O)O2` (stereo not given) stands “inactive”.
With `CCCc1[nH]nc2c1C(c1ccc(Br)s1)C(C#N)=C(N)O2` (stereo not given), the fluorescence ratio F(max-min)/F0 result was “inactive”.
For the compound `COC(=O)c1c(NC(=O)c2c(Cl)cnn2C)sc(C)c1C`, the fluorescence ratio F(max-min)/F0 result is “inactive”.
For the compound `NC(=O)c1c(Nc2nc3c(F)cccc3s2)sc2c1CCCC2`, the fluorescence ratio F(max-min)/F0 entry was “inactive”.
Under `Cc1cccc(NC(=O)COc2ccccc2C)n1` stands “inactive”; under `CCOc1ccc(C(=O)NC2CCN(S(=O)(=O)CC)CC2)cc1`, “inactive”; under `COc1cc(CCC(=O)Nc2ccncc2Cl)cc(OC)c1OC`, “inactive”.
Consider `COc1ccc(C(=O)NC(=S)NNC(=O)c2c(-c3ccccc3)noc2C)cc1`, for which the fluorescence ratio F(max-min)/F0 was 108 (active).
For `CCOC(=O)c1c(NC(=O)CNC2CCCc3ccccc32)sc(C(N)=O)c1C` (stereo not given), the fluorescence ratio F(max-min)/F0 result is “inactive”.
Take `Nc1cc(OC(=O)c2ccccc2Br)nn1S(=O)(=O)c1ccccc1`: the fluorescence ratio F(max-min)/F0 result is “inactive”.
Turning to `CCC(C)Sc1nc(C)nc2c1c(=O)n(C)c(=O)n2C` (stereo not given), the fluorescence ratio F(max-min)/F0 entry is “inactive”.
In the case of `CC(Oc1ccc2ccccc2c1)C(=O)NNC(=S)NC(=O)c1ccco1` (stereo not given), the fluorescence ratio F(max-min)/F0 entry was “inactive”.
Under `CCC(C)c1ccccc1N1CC(C(=O)N2CCN(S(=O)(=O)c3ccc(F)cc3)CC2)CC1=O` (stereo not given) stands “inactive”; under `COCCCNC(=O)C1CCN(c2ccc(N3CCOCC3)nn2)CC1`, “inactive”; under `Cc1cccc(NC(=O)C(C)N2C(=O)C3C4CC(C(Br)C4Br)C3C2=O)c1` (stereo not given), 94.8 (active).
With `CCOC(=O)N1CCN(C(=O)COCc2cc(-c3ccc4c(c3)OCO4)on2)CC1`, the fluorescence ratio F(max-min)/F0 entry is “inactive”.
Consider `C=CCSc1nc(Cc2ccc(Cl)cc2)nc2ccccc12`, for which the fluorescence ratio F(max-min)/F0 entry is “inactive”.
For `O=C1CCCc2c1nc(-c1cccc(Cl)c1)n2O`, the fluorescence ratio F(max-min)/F0 entry is “inactive”.
On to `Nc1ccc(Oc2ccc(Cl)cc2)cc1`, for which the fluorescence ratio F(max-min)/F0 entry was “inactive”.
